hNpr1 antagonist = antagonists of human natriuretic peptide receptor Npr1. Potency, µM (doses to about 46.3 µM), for inactives: at the top dose activity change, negative = inhibition, most hits filed as inhibitors. AID 1347048. HEK293 hNpr1 GloSensor cGMP, ANP-stimulated luminescence. P16066. 76,000 tested, 1.6% active; calls by dose curve; also: nearly all actives have a fitted effect of over 60% in size
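Compound pre-incubated 30 min at room temperature on GloSensor-loaded HEK293 cells stably carrying hNpr1 and the pGS-40F cGMP biosensor. Stimulation uses hNppA at 0.1 nM final; luminescence is taken at baseline and 20 min post-agonist.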
FLuc inh = inhibitors of firefly (Photinus pyralis) luciferase; P08659; purified P. pyralis luciferase, luminescence, biochemical; Potency, µM (top dose mostly 115 µM), most hits filed as inhibitors; 76,000 tested, 2.5% active; AID 1347043; also: nearly all actives have a fitted effect of over 65% in size
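Luminescence read by CCD imager after adding enzyme (10nM final) to wells holding compound, titrated in qHTS. Substrates 10uM each D-luciferin and ATP; buffer 50mM Tris acetate pH 7.5, 10mM Mg acetate, Tween-20, BSA.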
HEK293 tox = cytotoxic compounds in HEK 293 cells. HEK 293 viability, ATP luminescence (CellTiter-Glo), 48-72 h. Potency, µM (top dose mostly 115 µM), for the others: at the highest dose activity change, negative = cytotoxicity, actives largely listed as inhibitors. 94,000 tested, 6.6% active. AID 1345083; also: nearly all actives have a fitted effect of over 60% in size
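HEK 293 seeded at 250 cells/well receive compound via pintool. After 48 or 72 hr at 37 degree Celsius, 5% CO2 and 95% humidity, CellTiter-Glo is dispensed and luminescence read following 10 min at room temperature.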
GPT2 inh = blocks human glutamate pyruvate transaminase 2; 100,000 tested, 0.25% active; AID 1671188; Potency, µM (titrated, usually from 57.7 µM), for inactives: at the highest dose activity change, negative = inhibition, usual class: inhibitors; Recombinant GPT2, coupled pyruvate oxidase/HRP Amplex Red fluorescence; also: nearly all actives have a fitted effect of over 60% in size
Target sequence (Q8TD30 whole entry, looked up): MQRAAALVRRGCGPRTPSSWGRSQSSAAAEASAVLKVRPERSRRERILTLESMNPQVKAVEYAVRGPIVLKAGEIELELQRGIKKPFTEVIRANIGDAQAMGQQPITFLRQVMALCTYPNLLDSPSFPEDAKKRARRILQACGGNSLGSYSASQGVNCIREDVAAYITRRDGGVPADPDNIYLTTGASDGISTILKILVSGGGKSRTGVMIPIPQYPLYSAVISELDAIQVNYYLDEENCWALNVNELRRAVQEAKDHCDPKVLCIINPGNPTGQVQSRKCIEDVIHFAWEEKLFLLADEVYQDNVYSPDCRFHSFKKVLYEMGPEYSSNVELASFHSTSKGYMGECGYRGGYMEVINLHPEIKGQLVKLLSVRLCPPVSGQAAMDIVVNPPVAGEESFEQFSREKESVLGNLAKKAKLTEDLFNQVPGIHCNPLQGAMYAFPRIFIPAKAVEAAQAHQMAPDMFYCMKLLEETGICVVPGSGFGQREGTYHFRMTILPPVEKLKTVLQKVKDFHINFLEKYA
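GPT2 10ng/uL, a-KG 250uM, L-Ala 2mM, HEPES pH7.5 + 0.0001% Tween; 30 min RT. Then Amplex mix (PO/HRP/ThPP), 30 min RT dark, fluorescence. AOA 50uM used as positive control.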
3T3 cytotox = NIH 3T3 cell cytotoxicity; 94,000 tested, 4.3% active; NIH 3T3 viability, CellTiter-Glo ATP luminescence, 48-72 h; Potency, µM (titrated, usually from 96.7 µM), without a hit: top-dose activity change, negative = cytotoxicity, actives largely listed as inhibitors; also: nearly all actives have a fitted effect of over 55% in size
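NIH 3T3 cells at 400 cells/well received 23 nL of compound by pintool and were incubated 48 or 72 h at 37 °C. Viability was read as ATP-coupled CellTiter-Glo luminescence.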
The depositor's hits bear a star; i = inactive; ? = inconclusive; . = not tested or not shown; [ ] = dose if it differs, or a comment. Rows were chosen to be rich in hits. Some 10% of all compounds tested hit in one or more screens of this group. Unless noted, calls follow the shape of the dose curve; as a rule, active = well fitted curve in the direction sought with a large enough effect; inconclusive = small, poorly fitted or top-dose-only effect, or another doubt; inactive = no such curve, though single readings can be large; an effect the other way counts as inactive or inconclusive. % is scaled to controls: 0 for no effect and ±100 for the full control effect; potency is read from the fitted curve at half-maximal effect.

SMILES | hNpr1 antagonist | FLuc inh | HEK293 tox | GPT2 inh | 3T3 cytotox
CC1CCN(C(=O)CC(c2ccc(Cl)cc2)c2cn(C)c3ccccc23)CC1 (stereo not given) | -13.0% | i | ? | i | ?
O=C1NCc2ccccc2CC12CCN(C/C=C/c1ccccc1)CC2 | . | . | ? | -17.6% | ?
COc1cccc([S+](=O)([O-])N2CCCC(C(=O)N3CCC(N4CCOCC4=O)CC3)C2)c1 (stereo not given) | . | . | -4.5% | i | -15.2%
Cc1ccccc1C(=O)NC1CCN(C(=O)c2ccc(-c3cncnc3)cc2)CC1 | . | . | -8.7% | 2.0% | -23.4%
COc1ccc(NC(=O)c2cc(-c3ccc[nH]3)n[nH]2)c(OC)c1 | -16.9% | 20µM* | ? | 4.7% | -25.0%
Cc1oc2c(c1C(=O)NCCCN1CCCCC1)CN(Cc1ccccc1)CC2 | -5.8% | i | -22.9% | i | -28.2%
COc1ccc(-c2[nH]nc3ncc(-c4cccnc4OC)nc23)c(C)c1 | -1.7%[70.6 µM] | i | 100µM* | -1.1%[88.5 µM] | ?
Cc1cc(C(=O)N2CCC(Cc3ccc(COCc4ccncc4)cc3)CC2)n(C)n1 | . | . | ? | -9.8% | ?
CCc1cccc(NC(=O)Cn2c(N3CCc4ccccc4C3)nc(C)cc2=O)c1 | ? | i | ? | i | 28.2µM*
CCCC(=O)Nc1cc(C2CC2)nn1C | . | . | 2.3%[230 µM] | -9.3%[88.5 µM] | -18.2%[174 µM]
COc1ccccc1-c1ccc(CN)cc1 | . | . | ? | i | ?
Cc1cc2c(-c3ccccc3O)nc(-c3c(C)noc3C)cc2[nH]1 | 6.5%[70.6 µM] | i | ? | -5.8%[88.5 µM] | ?
COc1ccc(Nc2cc(-c3ccccc3OC)nc3c(C)noc23)cc1OC | -17.2%[70.6 µM] | i | ? | 3.6%[88.5 µM] | 20µM*
Cc1nn(-c2ccccc2)c2c1C(C(C)C)N(C1CCN(C(=O)c3ccc(F)cc3)C1)C2=O (stereo not given) | . | . | 44.7µM* | . | ?
CCOc1ccccc1NC(=O)Nc1ccc(-c2nnc3n2CCCC3)cc1 | -3.4% | i | -7.9% | i | -1.9%
O=C(NCC(F)(F)F)c1cc(C2CC2)nc2c1c(C1CCCN1)nn2-c1ccccc1 (stereo not given) | . | . | ? | i | 22.4µM*
O=C(CC1CNCCO1)N1CCc2nc(-c3ccc(Cl)cc3)[nH]c2C1 (stereo not given) | -0.3% | i | 4.7% | -12.1% | i
CC(=O)NCCC(=O)N1Cc2ccccc2CC2(CCCN(CC3CCNC3)C2)C1 (stereo not given) | . | . | i | i | i
O=C1NC(=NC2CCCC2)C2(CCCN(CC3CCCCC3)C2)N1c1cccnc1 (stereo not given) | . | . | ? | -1.3% | 7.08µM*
O=C1NC(=NC2CCCC2)C2(CCCN(Cc3ccccc3)C2)N1c1cccnc1 (stereo not given) | . | . | -10.1% | i | 25.1µM*
Cc1cc(=O)n(CC(=O)Nc2ccc(Cl)cc2)c(N2CCc3ccccc3C2)n1 | -16.4% | i | ? | i | ?
NC(=O)C1CCCN(Cc2ccc(-c3cnc4c(OCc5ccccc5)nccn34)cc2)C1 (stereo not given) | -17.5% | 44.7µM* | 44.7µM* | i | 39.8µM*
COCCn1ccc2c(C3=CCOCC3)nc(-c3cccc4cn[nH]c34)cc21 | -16.2%[70.6 µM] | i | 79.4µM* | ? | ?
O=C(C1CCC1)N1CCC2(CC1)CC(Cc1nc(C3CC3)no1)CCO2 (stereo not given) | -17.3% | i | ? | -6.1% | ?
O=C(NC1CCCN(c2ccc3nnc(C4CC4)n3n2)C1)C1CC1 (stereo not given) | . | . | -4.7% | . | 0.5%
SMILES | hNpr1 antagonist | FLuc inh | HEK293 tox | GPT2 inh | 3T3 cytotox
CCCCOc1ccc(CN2C[C@@H]3C(=O)N(C)C(=O)[C@@H]3C2)cc1 | -21.1% | 28.2µM* | ? | -7.0% | -7.7%
CCC1Oc2ccc(NC(=O)COc3ccccc3)cc2CN(Cc2cccc(OC)c2)C1=O (stereo not given) | -2.7% | i | 44.7µM* | -1.5% | ?
Cc1cc(=O)n(CC(=O)NCc2ccccc2Br)c(N2CCc3ccccc3C2)n1 | -5.7% | i | 39.8µM* | i | ?
CC1=C[C@@H](CNC(=O)CN(C)C)[C@H](C(C)C)C[C@H]1Cc1nc2ccc(Cl)cc2[nH]1 | -3.6%[70.6 µM] | i | ? | 3.9%[88.5 µM] | 89.1µM*
Cc1ccc(-c2cc(N3CCC(CNC(=O)c4ccc[nH]4)CC3)n[nH]2)cc1 | -1.0% | ? | ? | ? | ?
Cc1ccccc1N(C)C1CN(Cc2cccnc2)C1 | . | . | ? | i | -25.5%[138 µM]
COCCNC(=O)C1CCCCN1Cc1ccc(-c2cccs2)cc1 (stereo not given) | . | . | 39.8µM* | -6.6% | ?
CSc1ccccc1-c1nc(C2CCOC2)no1 (stereo not given) | 3.2% | i | -2.2% | -15.9% | ?
O=C1COc2ccc(-c3ccsc3)nc2CN1Cc1ccccc1F | 1.2%[70.6 µM] | i | 100µM* | -9.3%[88.5 µM] | ?
Cc1noc2c(NC3CCN(C)CC3)cc(-c3cccs3)nc12 | 8.5%[70.6 µM] | i | 79.4µM* | -4.1%[88.5 µM] | ?
Cc1cc(F)ccc1NC(=O)CN1C(=O)NC2(CCC(C(C)(C)C)CC2)C1=O (stereo not given) | -1.8% | i | ? | i | 39.8µM*
O=C(c1ccc(Cl)nc1)N1CCN(C(=O)c2nc3cccnc3n(CCc3ccccc3)c2=O)CC1 | . | . | -9.0% | i | -20.2%
COc1ccc(-c2cn3cc(C(=O)N4CCCCC4)nc3s2)cc1 | . | . | ? | 0.2% | ?
CCC(=O)N1CCN(c2nc3c(s2)CC(C(=O)Nc2cccc(C)c2C)CC3)CC1 (stereo not given) | -20.1% | i | 39.8µM* | i | ?
O=C(Nc1ccccc1F)N1CCCCCC1CN1CCCC1 (stereo not given) | 1.2% | i | i | i | 1.3%
COc1ccc(C2(C(=O)N(C)Cc3ccc(OC(F)(F)F)cc3)CCOCC2)cc1 | . | . | 50.1µM* | -6.5% | ?
COc1ccccc1-c1nc2nccc(-c3ccc(Cl)cc3)n2n1 | -7.9% | i | ? | -13.8% | -8.9%
COc1ccccc1-c1cc(C(=O)NCc2cccnc2)nn2cccc12 | . | . | ? | -9.8% | ?
COc1ccc(NC(=O)N2Cc3[nH]cnc3C[C@H]2c2nc(-c3ccccc3)no2)cc1 | -20.6%[70.6 µM] | 39.8µM* | ? | 0.4%[88.5 µM] | 31.6µM*
